Measured values from ChEMBL document CHEMBL3988442, “University of Dundee, Small-Polar-MMV Screening Library” (2021).
For some of these results: Entries with a potency or affinity are not part of this list.

How the values were obtained:
Parameters in all cases: scale not given: direction of the effect not stated beside the values
[1] = target: Protein translocase subunit SecA (Escherichia coli (strain K12)) (UniProt P10408); experiment: Assay to Identify E. coli SecA ATPase Inhibitors; format: functional; conditions: 30 µM
[2] = target: T1, Ubiquitin-activating enzyme e1, putative (Leishmania donovani (strain BPK282A1)) (UniProt E9BSI1); experiment: Leishmania donovani Ubiquitin Activating Enzyme (LdE1); format: functional; conditions: 30 µM
T1 sequence (whole entry): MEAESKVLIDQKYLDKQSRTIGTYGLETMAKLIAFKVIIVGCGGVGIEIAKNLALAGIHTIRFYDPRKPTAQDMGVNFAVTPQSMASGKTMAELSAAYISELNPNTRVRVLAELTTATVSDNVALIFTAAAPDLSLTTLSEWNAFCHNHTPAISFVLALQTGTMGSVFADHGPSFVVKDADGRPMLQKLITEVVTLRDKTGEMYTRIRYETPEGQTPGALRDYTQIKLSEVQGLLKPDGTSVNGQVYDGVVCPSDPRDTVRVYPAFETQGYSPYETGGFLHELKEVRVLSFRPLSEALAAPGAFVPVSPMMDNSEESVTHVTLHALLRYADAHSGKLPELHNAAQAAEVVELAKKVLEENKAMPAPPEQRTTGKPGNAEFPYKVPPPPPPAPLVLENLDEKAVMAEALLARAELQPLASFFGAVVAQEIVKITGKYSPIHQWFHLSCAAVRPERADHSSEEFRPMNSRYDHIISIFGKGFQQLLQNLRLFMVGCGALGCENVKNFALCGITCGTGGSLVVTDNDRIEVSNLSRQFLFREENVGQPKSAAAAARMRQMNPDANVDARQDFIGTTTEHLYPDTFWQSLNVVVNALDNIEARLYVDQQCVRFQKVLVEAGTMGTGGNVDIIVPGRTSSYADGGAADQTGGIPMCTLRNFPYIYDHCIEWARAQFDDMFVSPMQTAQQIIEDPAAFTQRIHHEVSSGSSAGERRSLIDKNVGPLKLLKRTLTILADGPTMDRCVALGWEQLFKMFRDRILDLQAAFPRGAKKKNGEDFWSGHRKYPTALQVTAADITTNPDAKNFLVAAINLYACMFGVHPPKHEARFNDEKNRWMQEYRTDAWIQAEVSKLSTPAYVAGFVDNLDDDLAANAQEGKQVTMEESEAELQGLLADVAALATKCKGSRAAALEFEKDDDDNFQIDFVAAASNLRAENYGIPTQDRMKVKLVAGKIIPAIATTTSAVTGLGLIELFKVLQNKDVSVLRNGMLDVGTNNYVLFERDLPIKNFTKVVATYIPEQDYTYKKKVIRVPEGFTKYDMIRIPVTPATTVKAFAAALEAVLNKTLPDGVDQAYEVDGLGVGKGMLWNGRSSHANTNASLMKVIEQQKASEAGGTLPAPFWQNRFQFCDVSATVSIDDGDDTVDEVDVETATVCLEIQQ

[3] = target: AMP-activated protein kinase, AMPK (Homo sapiens) (UniProt P54646+O43741+P54619+Q9UGJ0+Q9Y478+Q13131+Q9UGI9); experiment: AMP-dependent Kinase enzyme assay. An in vitro enzyme assay that detects ADP turnover that is directly proportional to AMPK activity. This uses naive AMPK that is activated during the assay with MK-8722; format: functional; conditions: 30 µM
[4] = target: Sialic acid-binding Ig-like lectin 9 (Homo sapiens) (UniProt Q9Y336); experiment: Hs-Siglec9 ALPHAscreen SOP 20170721; conditions: 10 µM
Trypanosoma cruzi = experiment: Trypanosoma cruzi phosphomannomutase and mannose-1-phosphate guanylyltransferase assay; format: functional; conditions: 10 µM
[5] = target: T2, Arginase-2, mitochondrial (Homo sapiens) (UniProt P78540); experiment: in vitro enzyme assay to detect the production of urea directly proportional to the activity of Arginase II; format: functional; conditions: 33.3 µM; note: in the data most compounds retested in dose-response had high values
T2 sequence (whole entry): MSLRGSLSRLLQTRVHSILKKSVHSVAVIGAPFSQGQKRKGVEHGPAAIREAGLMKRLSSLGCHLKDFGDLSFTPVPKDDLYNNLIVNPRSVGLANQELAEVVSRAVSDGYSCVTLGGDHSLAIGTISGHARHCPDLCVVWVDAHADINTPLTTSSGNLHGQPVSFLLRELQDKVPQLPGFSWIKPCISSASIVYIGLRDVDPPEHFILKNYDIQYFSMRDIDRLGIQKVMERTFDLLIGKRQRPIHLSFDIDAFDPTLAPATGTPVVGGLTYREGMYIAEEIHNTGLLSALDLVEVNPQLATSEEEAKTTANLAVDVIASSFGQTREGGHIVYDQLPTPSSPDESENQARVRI

[6] = target: T3, Proteasome subunit beta (Trypanosoma cruzi) (UniProt O96673); experiment: Trypanosoma cruzi proteasome chymotrypsin-like activity (TcProtChymo) assay.; note: in the data most compounds retested in dose-response had high values; format: functional; conditions: 9.37 µM
T3 sequence (whole entry): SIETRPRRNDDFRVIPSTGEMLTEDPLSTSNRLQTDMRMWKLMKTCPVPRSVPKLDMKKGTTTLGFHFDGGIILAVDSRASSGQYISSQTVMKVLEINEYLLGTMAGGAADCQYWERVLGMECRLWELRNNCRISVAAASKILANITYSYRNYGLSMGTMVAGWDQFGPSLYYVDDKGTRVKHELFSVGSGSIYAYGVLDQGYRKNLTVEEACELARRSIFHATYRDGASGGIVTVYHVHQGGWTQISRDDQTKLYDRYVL

Homo sapiens = species on record: Homo sapiens; experiment: To identify inhibition of the IFN signalling (Jak-Stat) pathway via expression of an eGFP reporter gene under the control of an IFN-stimulated response element (ISRE) containing MxA promoter.; format: functional; conditions: 30 µM
[7] = target: T4, Tyrosyl-tRNA synthetase, putative (Trypanosoma cruzi (strain CL Brener)) (UniProt Q4DSP6); experiment: Trypanosoma cruzi tyrosyl tRNA synthetase (TcYRS) _High Tyrosine SOP; format: functional; conditions: 30 µM; note: in the data most compounds retested in dose-response had high values
T4 sequence (whole entry): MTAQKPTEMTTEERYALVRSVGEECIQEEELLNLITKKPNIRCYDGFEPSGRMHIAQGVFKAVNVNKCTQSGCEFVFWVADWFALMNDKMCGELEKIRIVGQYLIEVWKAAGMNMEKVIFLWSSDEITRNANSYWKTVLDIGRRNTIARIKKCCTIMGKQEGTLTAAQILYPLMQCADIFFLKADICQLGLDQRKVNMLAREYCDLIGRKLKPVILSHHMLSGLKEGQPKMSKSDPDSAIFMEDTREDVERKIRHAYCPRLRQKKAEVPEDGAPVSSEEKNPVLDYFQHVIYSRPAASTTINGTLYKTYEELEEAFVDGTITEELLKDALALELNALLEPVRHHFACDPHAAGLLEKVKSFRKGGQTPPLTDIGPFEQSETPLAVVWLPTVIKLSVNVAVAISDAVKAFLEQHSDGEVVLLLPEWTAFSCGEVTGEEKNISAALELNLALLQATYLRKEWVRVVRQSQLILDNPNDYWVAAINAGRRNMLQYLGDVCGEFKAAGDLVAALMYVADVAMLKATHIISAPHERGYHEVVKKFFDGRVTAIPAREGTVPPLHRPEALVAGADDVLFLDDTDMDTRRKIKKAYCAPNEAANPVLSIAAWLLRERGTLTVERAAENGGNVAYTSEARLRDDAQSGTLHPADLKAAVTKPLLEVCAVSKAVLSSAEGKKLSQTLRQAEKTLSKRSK

[8] = target: T4, Tyrosyl-tRNA synthetase, putative (Trypanosoma cruzi (strain CL Brener)); experiment: Trypanosoma cruzi tyrosyl tRNA synthetase (TcYRS) SOP; format: functional; conditions: 30 µM
[9] = target: Chromo domain-containing protein 1 (Saccharomyces cerevisiae (strain ATCC 204508 / S288c) (Baker's yeast)) (UniProt P32657); experiment: ScCHD-1 Enzyme Inhibition Assay; format: functional; conditions: 30 µM; note: in the data most compounds retested in dose-response had high values
Sequence of Chromo domain-containing protein 1 (Saccharomyces cerevisiae (strain ATCC 204508 / S288c) (Baker's yeast)) (P32657 whole entry, the tested form may be a part): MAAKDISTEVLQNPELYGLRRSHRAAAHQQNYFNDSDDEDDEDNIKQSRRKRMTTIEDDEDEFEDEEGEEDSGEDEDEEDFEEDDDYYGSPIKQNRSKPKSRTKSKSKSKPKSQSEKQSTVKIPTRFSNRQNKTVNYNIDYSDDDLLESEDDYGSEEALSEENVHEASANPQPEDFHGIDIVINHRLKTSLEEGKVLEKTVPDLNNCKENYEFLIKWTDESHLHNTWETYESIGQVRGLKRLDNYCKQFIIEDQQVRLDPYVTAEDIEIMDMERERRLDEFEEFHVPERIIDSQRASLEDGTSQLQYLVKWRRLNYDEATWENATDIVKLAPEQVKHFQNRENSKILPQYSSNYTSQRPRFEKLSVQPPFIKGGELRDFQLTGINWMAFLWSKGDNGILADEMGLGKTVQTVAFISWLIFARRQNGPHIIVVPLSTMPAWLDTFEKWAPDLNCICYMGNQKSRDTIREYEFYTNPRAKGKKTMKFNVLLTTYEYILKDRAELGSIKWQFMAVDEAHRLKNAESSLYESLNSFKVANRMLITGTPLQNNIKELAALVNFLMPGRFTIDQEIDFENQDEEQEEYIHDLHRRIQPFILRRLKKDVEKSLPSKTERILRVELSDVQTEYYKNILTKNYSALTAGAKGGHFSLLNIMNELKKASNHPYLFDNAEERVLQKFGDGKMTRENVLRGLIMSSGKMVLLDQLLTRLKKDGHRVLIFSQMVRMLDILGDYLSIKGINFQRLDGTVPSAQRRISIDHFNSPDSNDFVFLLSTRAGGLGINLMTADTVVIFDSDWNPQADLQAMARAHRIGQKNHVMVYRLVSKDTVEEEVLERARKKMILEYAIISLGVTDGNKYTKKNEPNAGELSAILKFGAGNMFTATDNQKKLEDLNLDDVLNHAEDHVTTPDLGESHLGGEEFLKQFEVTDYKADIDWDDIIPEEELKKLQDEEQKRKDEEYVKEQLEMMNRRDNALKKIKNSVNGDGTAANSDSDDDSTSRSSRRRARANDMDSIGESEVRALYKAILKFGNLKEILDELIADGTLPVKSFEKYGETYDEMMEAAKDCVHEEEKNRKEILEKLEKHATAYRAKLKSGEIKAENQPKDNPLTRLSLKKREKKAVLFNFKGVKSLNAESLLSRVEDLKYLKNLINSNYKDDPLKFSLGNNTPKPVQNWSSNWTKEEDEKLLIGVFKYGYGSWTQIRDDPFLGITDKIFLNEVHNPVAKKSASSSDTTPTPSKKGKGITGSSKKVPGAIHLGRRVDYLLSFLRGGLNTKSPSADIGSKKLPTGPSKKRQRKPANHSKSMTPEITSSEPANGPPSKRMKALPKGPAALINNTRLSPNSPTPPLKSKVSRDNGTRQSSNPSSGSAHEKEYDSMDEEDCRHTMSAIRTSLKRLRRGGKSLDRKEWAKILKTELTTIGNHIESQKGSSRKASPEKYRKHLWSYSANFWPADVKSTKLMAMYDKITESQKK

Sequence of Sialic acid-binding Ig-like lectin 9 (Homo sapiens) (Q9Y336 whole entry): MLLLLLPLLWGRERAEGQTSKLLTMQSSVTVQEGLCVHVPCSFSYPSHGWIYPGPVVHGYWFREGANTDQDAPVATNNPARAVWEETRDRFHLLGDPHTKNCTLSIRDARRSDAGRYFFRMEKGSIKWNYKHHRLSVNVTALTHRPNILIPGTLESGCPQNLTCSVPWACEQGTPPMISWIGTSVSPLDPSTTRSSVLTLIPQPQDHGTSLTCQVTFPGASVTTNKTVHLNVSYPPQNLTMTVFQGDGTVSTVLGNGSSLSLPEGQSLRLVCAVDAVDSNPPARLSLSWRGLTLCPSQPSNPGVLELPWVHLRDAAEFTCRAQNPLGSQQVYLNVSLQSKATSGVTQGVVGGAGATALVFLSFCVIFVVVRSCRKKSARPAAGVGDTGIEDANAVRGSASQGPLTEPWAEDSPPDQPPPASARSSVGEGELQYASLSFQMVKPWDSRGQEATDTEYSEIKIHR
Sequence of Protein translocase subunit SecA (Escherichia coli (strain K12)) (P10408 whole entry): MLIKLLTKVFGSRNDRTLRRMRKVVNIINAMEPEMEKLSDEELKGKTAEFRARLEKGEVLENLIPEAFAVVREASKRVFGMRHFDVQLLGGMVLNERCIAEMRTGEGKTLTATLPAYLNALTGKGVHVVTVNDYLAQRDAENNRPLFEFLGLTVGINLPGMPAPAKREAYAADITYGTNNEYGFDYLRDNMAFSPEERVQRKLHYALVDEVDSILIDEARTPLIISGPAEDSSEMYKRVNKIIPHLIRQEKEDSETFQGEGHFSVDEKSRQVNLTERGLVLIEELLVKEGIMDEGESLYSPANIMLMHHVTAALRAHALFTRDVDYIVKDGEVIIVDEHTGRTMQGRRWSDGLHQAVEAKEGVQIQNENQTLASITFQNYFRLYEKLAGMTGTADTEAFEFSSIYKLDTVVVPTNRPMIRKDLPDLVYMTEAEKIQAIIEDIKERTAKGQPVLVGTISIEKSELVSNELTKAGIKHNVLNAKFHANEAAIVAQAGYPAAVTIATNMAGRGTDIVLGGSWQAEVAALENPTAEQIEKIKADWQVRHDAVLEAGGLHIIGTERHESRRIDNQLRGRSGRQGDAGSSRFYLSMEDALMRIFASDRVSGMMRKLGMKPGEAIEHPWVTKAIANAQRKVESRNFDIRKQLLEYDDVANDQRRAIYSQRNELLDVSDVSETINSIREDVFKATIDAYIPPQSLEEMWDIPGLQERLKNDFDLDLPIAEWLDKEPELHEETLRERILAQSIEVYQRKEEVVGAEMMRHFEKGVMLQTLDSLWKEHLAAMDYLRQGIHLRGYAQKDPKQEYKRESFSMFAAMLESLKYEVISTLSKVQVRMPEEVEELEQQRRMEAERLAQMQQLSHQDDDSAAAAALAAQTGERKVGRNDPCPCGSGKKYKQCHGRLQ

Structure (SMILES) | Percent Effect [1] | Percent Effect [2] | Percent Effect [3] | Percent Effect [4] | Percent Effect (Trypanosoma cruzi) | Percent Effect [5] | Percent Effect [6] | Percent Effect (Homo sapiens) | Percent Effect [7] | Percent Effect [8] | Percent Effect [9]
CC(=O)Nc1nc(C2CCN(C(C)=O)CC2)cs1 | 0.424% | 8% | 6.04% | -0.593% | -4.33% | 0.699% | 11.2% | 4.06% | 6.38% | 6.41% | -3.5%
CCc1nnc2n1CCN(C(=O)c1ccc(C(F)(F)F)nc1C)C2 | -6.11% | 20.2% | -4.83% | 14.3% | 5.95% | -6.08% | 9.09% | -2.36% | 2.46% | 16.5% | -8.19%
CC(C)(C)OC(=O)N1CCCC[C@H]1C(=O)NCc1nccs1 | -0.685% | 0% | -2.33% | 5.11% | 5.18% | 16.6% | 0.944% | -20.1% | 4.3% | 8.64% | -4.5%
COc1ccc(C(=O)NS(=O)(=O)c2cncc(Br)c2)cc1OC | -6.13% | -5.41% | -4.05% | 9.13% | -2.51% | 0% | 2.07% | 24.4% | 2.65% | 0% | -1.34%
O=C(CCCc1cn[nH]c1)N1C[C@@H](CN2CCOCC2)[C@@H](CO)C1 | -5.38% | -5.48% | 0.507% | -3.16% | -2.74% | -2.27% | 4.08% | 5.26% | 0% | -5% | -2.89%
Cc1ncccc1OC1(C(=O)NCCCN2CCOCC2)CCNCC1 | -0.6% | 5.41% | -5.62% | -0.0436% | -5.02% | 1.43% | 11.2% | 11% | 6.88% | 9.76% | -2.8%
OC1(Cn2ccc3ncccc32)CCN(Cc2ccccn2)CC1 | -3.91% | 6.76% | 8.71% | -8.37% | -10.3% | -5.34% | 13.7% | 34.1% | -3.23% | -9.09% | -14.5%
c1coc(CN2Cc3nccn3CC(Cn3cncn3)C2)c1 (stereo not given) | -4.49% | -2.74% | -1.24% | 1.11% | -2.38% | -4.39% | 6.25% | -3.99% | 1.04% | 1.24% | -1.23%
N#Cc1ccnc(N2CCN(CC(O)c3cccc(F)c3)CC2)c1 (stereo not given) | -4.31% | 2.7% | 0.651% | -0.828% | -3.42% | 3.72% | 2.83% | -1.26% | 5.38% | 11.1% | -2.53%
CCS(=O)(=O)c1ccc(N2CCC(NC(C)=O)CC2)cc1 | -5.48% | 2.67% | 0.562% | -0.234% | -3.21% | -1.04% | 14.8% | 24.6% | 2.73% | 8.64% | -7.72%
COc1ccc(OC)c(CN2CCCCCC2c2cccs2)c1 (stereo not given) | -4.16% | -7.79% | -2.05% | -14.1% | 7.59% | 3.23% | 9.05% | 8.15% | -5.29% | -32% | -9.84%
CN(CCc1cccs1)C1CCCN(Cc2noc(C3CC3)n2)C1 (stereo not given) | -1.04% | 4.17% | -15.1% | -5.62% | 2.82% | 10.2% | 15.6% | -4.89% | 3.16% | 7.69% | -3.54%
COC(=O)c1ccc2ccn(CC3CCCO3)c(=O)c2c1 (stereo not given) | -0.0971% | 5.48% | -14.6% | 5.25% | 0.979% | 12.3% | 16.3% | 6.29% | 4.3% | 10% | 78.9%
CC(C)CN1C(=O)c2ccc(C(=O)NCCc3c[nH]cn3)cc2C1=O | -1.59% | -1.33% | 14.6% | 3.62% | -7.07% | -9.68% | 8.87% | -4.06% | 5.29% | 5.13% | -5.85%
O=C(c1ccnnc1)N1C[C@@H](OCC2CCCC2)[C@H]2OCCC[C@H]21 | -7.56% | 8.11% | 0.254% | -1.77% | -1.95% | 3.33% | 11.8% | -12.9% | 12.9% | -8.54% | -5.93%
CCn1cnnc1C1CCN(C(=O)c2ccc(C(=O)OC)s2)CC1 | -6.84% | 10.4% | 4.62% | 9.21% | -4.87% | -0.356% | 7.43% | -6.83% | 4.85% | 12.2% | -5.74%
COCCNS(=O)(=O)c1cccc2c1CN(C(=O)c1ccccc1)CC2 | -6.17% | -4.17% | 4.56% | 0.0622% | -1.65% | -2.21% | 4.39% | 34.9% | -4.21% | -10.3% | 4.48%
O=C(c1ccc[nH]1)N1CCc2c(COCC3CC3)cncc2C1 | 0.487% | 13.5% | 0.508% | -7.71% | -4.99% | 0.955% | 29.1% | 0.5% | 3.24% | 12.8% | 0.2%
COCCN1CCN(CCCS(=O)(=O)c2ccccc2)CC1C (stereo not given) | -1.14% | -5.41% | -5.83% | 0.945% | 6.22% | 0.554% | 4.13% | -19.8% | 4.95% | 1.22% | -0.0339%
COc1ccc(CN2C[C@@H]3CCCO[C@@H]3[C@H](NS(C)(=O)=O)C2)cc1 | 0.295% | 13.3% | -2.32% | 4.91% | 2.9% | -48.2% | 5.13% | -24.2% | 6.25% | 25% | -6.84%
